# Source: the supplement of paper PMC12669032
# Test system: Bacteroides clarus
# Assay: growth AUC relative to DMSO control (median of replicates) (fraction); higher = more growth (less inhibition), active = hit call of the paper
# Details: 20 µM; 24 h;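 active = AUC reduced over 20% with Padj below 0.05 in at least 2 of 3 replicates; inactive = otherwise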
# How it was run: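 Gut bacterial monocultures were grown anaerobically at 37 °C in mGAM from a starting OD600 of 0.05 with 20 µM compound (1% DMSO), in round-bottom 96-well plates under pierced gas-permeable seals, and OD600 was read hourly for 24 h. With the minimum OD set to 0, area under the growth curve was normalised to the plate median of solvent-only wells, or to row and column medians on the industrial chemical plate. Each value is the median of three biological replicates grown on separate days.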
row,SMILES,growth AUC
1,CN(C)c1nc(=O)n(C2CCCCC2)c(=O)n1C,0.985 (inactive)
2,Nc1c(Cl)c(Cl)c(Cl)c(Cl)c1Cl,0.935 (inactive)
3,Oc1ccc(-c2ccccc2)cc1,0.948 (inactive)
4,Cn1cc(-c2ccccc2)c(=O)c(-c2cccc(C(F)(F)F)c2)c1,0.999 (inactive)
5,CCCOCC(=Nc1ccc(Cl)cc1C(F)(F)F)n1ccnc1,0.919 (inactive)
6,O=P(O)(O)CCCl,1.02 (inactive)
7,CCNc1nc(NC(C)C)[nH]c(=O)n1,1.02 (inactive)
8,CC1=NNC(=O)N(/N=C/c2cccnc2)C1,0.98 (inactive)
9,S=C1NCCN1,0.998 (inactive)
10,COC(=O)N(C(=O)N1CO[C@@]2(C(=O)OC)Cc3cc(Cl)ccc3C2=N1)c1ccc(OC(F)(F)F)cc1,0.965 (inactive)
11,Clc1ccccc1Cl,1.02 (inactive)
12,C#CCC1=C(C)C(OC(=O)C2C(C=C(C)C)C2(C)C)CC1=O (stereo not drawn),1.04 (inactive)
13,Cc1nnc(-c2ccccc2)c(=O)n1N,1 (inactive)
14,COC(=O)c1ccccc1CS(=O)(=O)NC(=O)Nc1nc(OC)cc(OC)n1,0.972 (inactive)
15,CCCCCCCCCc1ccc(O)cc1,0.739 (active)
16,COP(N)(=S)Oc1ccccc1C(=O)OC(C)C (stereo not drawn),0.981 (inactive)
17,O=C(NCCc1ncc(C(F)(F)F)cc1Cl)c1ccccc1C(F)(F)F,1.01 (inactive)
18,CCN(Cc1ccc(Cl)nc1)/C(=C/[N+](=O)[O-])NC,0.991 (inactive)
